# Compounds with a hit are over-represented: about 7.5% of the library has one in this group of screens.
# SMN2 splice up = SMN2 splice variant enhancement | HEK293 SMN2-luciferase splicing reporter, luminescence, 30-36 h | Potency, µM (series often up to 46.1 µM), for the others: top-dose activity change, positive = activation, actives largely listed as activators | 2.8% of 210,000 active | AID 1458; further: % of control where 0% means no effect; nearly all actives have a fitted effect of over 55% in size
#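 HEK293 cells carry an SMN2 […]–luciferase reporter in which exon 7 inclusion puts luciferase in frame. Cells were plated 10-12 h before compound addition, then incubated 30-36 h at 37C. ONE-Glo luminescence was read; sodium butyrate at 4.5 mM final served as control.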
# Rab9 prom act = activators of Rab9 promoter | AID 485297 | Huh7 Rab9 promoter-luciferase reporter, luminescence, 24 h | 2.8% of 320,000 active | Potency, µM (highest dose often 9.22 µM), for inactives: top-dose activation, negative = inhibition, most hits filed as activators; further: % of control where 0% means no effect; nearly all actives have a fitted effect of over 60% in size
#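 Quantitative HTS format; Huh7 Rab9-luciferase reporter cells (1500/well) receive compound 2 h post-plating, incubate 24 h at 37 °C, then get luciferase reagent for 10 min before luminescence reading.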
# KinaseGlo FLuc = blocks Kinase-Glo luciferase, a counter-screen artifact; Q27757; Kinase-Glo luciferase, ATP luminescence, 8 min; Potency, µM (series often up to 38.3 µM), inactives show top-dose activity change, negative = inhibition, usual class: inhibitors; 0.28% of 200,000 active; AID 1379; further: on the % scale 0 is the no-effect control and ±100 the full control effect; nearly all actives have a fitted effect of over 60% in size
#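 Compounds were added to a substrate mix at pH 7.2 (50 mM imidazole, 10 uM ATP, within the enzyme's linear range), followed by Kinase-Glo detection reagent; luminescence was measured after 8 minutes at ambient temperature.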
# ELG1 genotox = inducers of genotoxicity in HEK293T ELG1-luciferase cells; 1.3% of 330,000 active; HEK293T ELG1-luciferase reporter, luminescence, 16 h; Potency, µM (titrated, usually from 46 µM), inactives show at the highest dose activity change, positive = activation, hits mostly activators; AID 504466; further: % of control where 0% means no effect; nearly all actives have a fitted effect of over 60% in size
#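 Genotoxic stress is detected as increased luminescence from luciferase-tagged ELG1 in HEK293T cells, measured with ONE-Glo after a 16 hr treatment at 37 °C.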
# FLuc counter = inhibits or activates purified firefly luciferase, miR-21 counter-screen; P08659; purified FLuc, Km substrates, luminescence inhibition; Potency, µM (highest dose often 57.5 µM), for the others: at the highest dose activity change, negative = inhibition, actives largely listed as inhibitors; 6.9% of 360,000 active; AID 588342;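 further: plate controls were vehicle for no effect and reference inhibitor for full effect; nearly all actives have a fitted effect of over 55% in size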
# Target sequence (P08659 whole entry, looked up): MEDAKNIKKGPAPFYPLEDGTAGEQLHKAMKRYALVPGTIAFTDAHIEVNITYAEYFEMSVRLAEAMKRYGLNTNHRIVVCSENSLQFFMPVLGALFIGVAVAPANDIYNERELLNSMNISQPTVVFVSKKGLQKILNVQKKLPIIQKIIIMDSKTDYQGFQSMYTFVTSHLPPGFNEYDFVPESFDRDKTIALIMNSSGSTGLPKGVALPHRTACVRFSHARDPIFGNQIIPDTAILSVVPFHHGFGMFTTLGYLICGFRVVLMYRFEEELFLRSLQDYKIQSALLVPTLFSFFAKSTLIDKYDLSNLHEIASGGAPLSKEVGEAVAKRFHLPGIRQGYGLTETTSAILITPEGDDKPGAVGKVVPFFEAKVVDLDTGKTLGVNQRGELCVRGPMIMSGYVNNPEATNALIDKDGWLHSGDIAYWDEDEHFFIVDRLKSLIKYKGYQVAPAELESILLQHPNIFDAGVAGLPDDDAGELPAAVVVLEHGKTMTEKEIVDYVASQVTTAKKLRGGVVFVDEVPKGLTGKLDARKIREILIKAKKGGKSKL
#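 Purified P. pyralis luciferase, 10 nM final, with Km-level 10 uM D-luciferin and 10 uM ATP in 50 mM Tris acetate pH 7.5, 10 mM Mg acetate, 0.01% Tween-20, 0.05% BSA; 6-point qHTS titration about 60 µM downward; luminescence read.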
# NPC1 prom act = activators of NPC1 promoter | Potency, µM (titrated, usually from 9.22 µM), inactives show at the highest dose activation, actives largely listed as activators | AID 485313 | 2.4% of 320,000 active | Huh7 NPC1 promoter luciferase reporter, 24 h; further: % of control where 0% means no effect; nearly all actives have a fitted effect of over 60% in size
#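 Quantitative HTS used a cell-based reporter: Huh7 cells stably bearing the NPC1 promoter upstream of luciferase were treated with compounds for 24 h, and promoter activation was read as luminescence.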
# Numbers without * were called inactive; ? = inconclusive; / = no result given; [ ] = remark or other dose. The call rests on the fitted dose curve; in most records, active means well fitted curve in the direction sought with a large enough effect; inconclusive means small, poorly fitted or top-dose-only effect, or another doubt; inactive means no such curve, though single readings can be large; an effect the other way counts as inactive or inconclusive. Potency means the concentration at half of the fitted maximal effect.
SMILES,SMN2 splice up,Rab9 prom act,KinaseGlo FLuc,ELG1 genotox,FLuc counter,NPC1 prom act
COc1cc(C(=O)NC2(C(F)(F)F)C(=O)NC(C)=C2C#N)cc(OC)c1OC (stereo unspecified),/,/,/,/,0%,/
Cc1cccc(NC(=O)C2CCC(CNS(=O)(=O)c3csc(C(N)=O)c3)CC2)c1C (stereo unspecified),/,/,/,/,-1%,/
C=Cc1ccc(Cn2c(C(=O)O)c(CNCc3cc(OC)ccc3OC)c3ccc(C)cc32)cc1,/,/,/,/,5%,/
CN1CCN(NC(=O)Nc2cccc(F)c2)CC1,/,0%[1.84 µM],/,17%,-19%,2%
CC(=O)N1CCC2(CCCN(c3cccc(-c4ccccc4)c3)C2)CC1,-25%,/,2%,/,/,/
COc1cccc(NC(=O)CSc2nnc(-c3ccc(C)cc3)o2)c1,16µM*,?,1%,10µM*,-2%,17%
CCc1ccc(/C=C2\SC(=S)N(CCC(=O)N3CCN(C)CC3)C2=O)cc1,-40%,-6%,-2%,-1%,2.7µM*,-6%
Cc1ccccc1OCc1ccc(C(=O)N2CC(C)OC(C)C2)o1 (stereo unspecified),/,3%,/,-3%,0%,5%
CC(C)c1ccc(NC(=O)c2ccccc2NC(=O)C2CC=CCC2C(=O)O)cc1 (stereo unspecified),/,15%,/,?,27µM*,15%
CCCCN1C(=O)C(=O)N(c2ccccc2)C1=S,11µM*,3.5µM*,-13%,?,12µM*,3.2µM*
CSc1nsc(/C=C/Nc2ccc(C)cc2)c1C#N,?,/,-3%,/,1.3µM*,/
Oc1ccc(Br)cc1/C=N/n1cnc2ccccc21,26%,?,-6%,18%,8.5µM*,?
Cc1ccc(-n2nc3c(N4CCC(C(=O)NCCC(C)C)CC4)nnc(C)c3c2C)cc1,/,/,/,/,-7%,/
Cc1ccc(/C=N/Nc2ccc(C(=O)O)cc2)s1,-98%,?,?,?,0.54µM*,?
COc1cccc(NC(=O)c2ccc3c(c2)N(C)CCS3)c1,/,3.5µM*,/,?,2.7µM*,1.3µM*
Cc1nn(-c2cccc([N+](=O)[O-])c2)c(N)c1-c1ccccc1,13µM*,2.5µM*,-2%,17%,15µM*,?
CCOC(=O)c1cnc(SCc2ccc(C(C)(C)C)cc2)nc1N,-40%,-4%,-3%,10%,-19%,11%
COC(=O)c1ccccc1NC(=O)c1cc2nc(-c3ccccc3)cc(-c3ccccc3)n2n1,9%,/,/,/,2%,/
COc1cc(C)nc(Nc2nc(C)c(C(C)=O)s2)n1,/,-3%,/,5%,2%,-1%
Cc1csc2ncc(C(=O)Nc3ccccc3Cl)c(=O)n12,/,3.2µM*,/,?,-17%,?
CCNC(=S)N/N=C/c1ccccc1[N+](=O)[O-],12%,1%,3%,0%,3%,0%
CCn1cnc2cc(NCc3ccc(Cl)cc3)ccc21,/,2.5µM*,/,?,11µM*,2.8µM*
O=C(CSc1nc(-c2cccc(F)c2)[nH]c1-c1ccccc1)Nc1ccc2c(c1)OCCO2,37%,/,/,/,?,/
COc1ccc(Cl)cc1C(=O)NC1=NCCS1,/,14%,/,3%,?,0%
CCC(=O)Nc1nc(C)c(-c2csc(Nc3cccc(C(=O)O)c3)n2)s1,27%,-3%,0%,-5%,11µM*,-1%
SMILES,SMN2 splice up,Rab9 prom act,KinaseGlo FLuc,ELG1 genotox,FLuc counter,NPC1 prom act
CN(C)/N=C/C=C1\CCC/C(=C/c2cccs2)C1=O,/,3.2µM*,/,?,0.85µM*,?
CN1CCN(S(=O)(=O)c2ccc(NC(=O)c3ccc(Br)s3)cc2)CC1,12%,-6%,2%,4%,-1%,-3%
Cc1cc(C)nc(NC(=O)/C=C/c2cccs2)c1,/,3.5µM*,/,?,13µM*,?
NC(=O)[C@@H]1CCCN1Cc1nc(Cc2ccccc2Cl)no1,/,9%,-2%,1%,-1%,-2%
CCOC(=O)N/N=C\c1cccc(OC)c1OC/C=C/c1ccccc1,/,9%,/,-4%,9.5µM*,4%
O=C(COC(=O)C1CCC1)NC(=O)c1ccccc1,/,1%,/,-4%,?,1%
Cc1cc(C(=O)N/N=C/c2ccc(O)c(O)c2O)c(C)n1-c1ccccc1,-38%,-3%,-7%,-5%,11µM*,0%
Cc1ccc2oc(C(=O)Nc3ccc(S(=O)(=O)Nc4nccc(C)n4)cc3)cc(=O)c2c1,2%,/,/,/,-16%,/
COc1ccccc1/C=C/c1nc(C#N)c(NCc2ccccc2)o1,3%,/,/,/,?,/
Cc1ccc(Nc2ccc(C(=O)O)cc2N)cc1,?,26%[1.84 µM],-11%,?,5.4µM*,?
O=C(O)Cn1c(SCc2ccccc2)nc2ccccc21,-3%,4%,1%,7%,?,-1%
CCCN(CCC)S(=O)(=O)c1ccc2c(c1)N(CC(=O)NC(C)c1ccccc1)C(=O)CS2 (stereo unspecified),/,/,/,/,-7%,/
O=C(Nc1cccc(O)c1)c1cc(-c2ccco2)on1,11%,1%,-5%,?,0.95µM*,-2%
O=C(N/N=C/c1c(-c2ccccc2)[nH]c2ccccc12)c1cccnc1,?,15%,4%,-2%,3µM*,1%
Cc1nc(-c2ccc3c(c2)OCO3)cs1,?,14%,-4%,6%,15µM*,17%
CC(=O)N1CCN(C(=S)c2ccc(-c3ccc(Cl)cc3)o2)CC1,/,-1%,/,0%,?,0%
Cc1cccc(CSc2cn(CC(=O)N3CCOCC3)c3ccccc23)c1,?,?,-17%,?,15µM*,?
CC1CCC(=C(C#N)c2nc(-c3cc4ccccc4oc3=O)cs2)CC1 (stereo unspecified),?,4µM*,-3%,6.5µM*,2.7µM*,3.5µM*
O=C(O)c1ccccc1NS(=O)(=O)c1cccc2ccccc12,/,/,-3%,/,/,/
O=Nc1ccc(Nc2ccccc2)cc1,3%,/,/,/,/,/
C/C(=N\OCC(=O)Nc1ccccc1C(=O)O)c1cccs1,/,16%,/,2%,21µM*,13%
O=[N+]([O-])c1ccc(O)c(N=Cc2sc3ccccc3c2O)c1,-77%,-17%,-23%,13%,11µM*,15%
CCCc1c(C(=O)N/N=C/C(C)=C/c2ccccc2)nnn1-c1nonc1N,/,14%,/,7%,2.4µM*,13%
N#Cc1c(NC(=O)c2cccnc2)sc2c1CCC2,3%,-5%,-6%,?,9.5µM*,-16%
Cc1cc(C)nc(NC(=O)c2cccc(Br)c2)n1,/,4%,/,2%,8%,0%
O=C(NCCc1ccc(Cl)cc1)c1ccc(CS(=O)(=O)Cc2ccc(Cl)cc2)o1,/,/,/,/,-7%,/
COC(=O)Cc1ccc(NC(C)=O)cc1,/,-4%,/,5%,0%,7%
CC(Cc1cccs1)NC(=O)Nc1ccc(Cl)cc1 (stereo unspecified),14%,?,-5%,5.6µM*,12µM*,?
